Compound activity as filed in PubChem BioAssay.
ERa SRC1 pot: enhances coactivator binding to human estrogen receptor alpha. 86,000 compounds, 1.3% hits. TR-FRET ERalpha-LBD/SRC-Cy5 coactivator binding, 2 h; 100 = basal binding, no effect. coactivator binding (% of control), % at 25.6 µM. P03372; in the data active = activity above about 200%;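 note: binding measured in presence of low estradiol as agonist stimulus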
ERb coact inh: blocks coactivator binding to human estrogen receptor beta; TR-FRET ER-beta LBD / SRC1-Cy5 peptide binding; receptor agonist-loaded with 1 µM estradiol; AID 633; inhibition, % at 25.6 µM; 86,000 compounds, 1.3% hits;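 active = compounds whose percent inhibition of the receptor-coactivator binding signal exceeds about 50% in the single-dose screen, limit read from the data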
Smad3 FoxH1 inh: blocks human Smad3 binding to FoxH1 peptide. P84022. TR-FRET Smad3/Dy647-FoxH1 peptide binding, europium anti-His. inhibition, % at 25 µM. 88,000 compounds, 0.29% hits;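 active = compounds that reduce the energy-transfer binding signal between the protein and its labelled peptide by more than half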
Target sequence (P84022 whole entry, looked up): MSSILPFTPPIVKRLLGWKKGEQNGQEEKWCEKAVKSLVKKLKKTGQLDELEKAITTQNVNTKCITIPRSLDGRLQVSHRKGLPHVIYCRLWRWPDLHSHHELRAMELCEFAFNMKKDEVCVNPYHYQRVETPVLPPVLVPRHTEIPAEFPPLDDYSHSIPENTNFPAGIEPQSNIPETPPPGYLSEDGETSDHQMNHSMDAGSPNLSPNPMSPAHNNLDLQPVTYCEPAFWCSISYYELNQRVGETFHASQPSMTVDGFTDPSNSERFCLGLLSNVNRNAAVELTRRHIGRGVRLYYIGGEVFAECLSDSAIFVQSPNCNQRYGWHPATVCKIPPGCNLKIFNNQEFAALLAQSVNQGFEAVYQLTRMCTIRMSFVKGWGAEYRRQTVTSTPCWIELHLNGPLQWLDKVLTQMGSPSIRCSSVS
ERa SRC1 inh: ER-alpha (human) coactivator binding inhibition | P03372 | 86,000 compounds, 1.7% hits | AID 629 | inhibition, % at 25.6 µM | TR-FRET ER-alpha LBD / SRC-1 peptide, estradiol-bound; in the data active = inhibition above about 50%
Each line names hits and unclear results; the compound was inactive in the other large screens; [ ] = another dose, or the depositor's remark. The list is not random: actives were taken first. Their share in the collection is about 3.7%.

COc1cc(C(=O)Oc2c(CN3CCOCC3)cc(Cl)c3cccnc23)cc(OC)c1OC	ERa SRC1 pot 218
OC[C@H](S)CS	Smad3 FoxH1 inh 86 (no result: ERa SRC1 pot, ERb coact inh, ERa SRC1 inh)
COc1cccc(-c2nnn(CC(=O)Nc3ccc(C)cc3C)n2)c1OC	ERa SRC1 pot 283[fluorescence artefact?]
CCc1cc(-c2n[nH]c(C)c2Oc2ccc(C(C)C)cc2)c(O)cc1O	none
O=C(CN1CCOCC1)Nc1ccccc1NC(=O)C1CCN(c2ncccn2)CC1	none
Cc1nc2ccccc2n1CC(=O)OCC(=O)NCCc1ccccc1	none
COc1ccc(CNC(=O)c2cc3c(=O)n4ccccc4nc3n(Cc3ccco3)c2=N)cc1	ERb coact inh 57.3[fluorescence artefact?], ERa SRC1 inh 91.4[fluorescence artefact?]
O[C@@H](C1=C/C(=C\c2ccncc2)c2ccccc21)c1ccncc1	Smad3 FoxH1 inh 76 (no result: ERa SRC1 pot, ERb coact inh, ERa SRC1 inh)
O=C(NCCCN1CCN(Cc2ccccc2)CC1)C1CCN(c2nnc(-n3cccc3)s2)CC1	none
O=C(NC1CCN(Cc2ccccc2)CC1)C1CCN(c2nnc(-n3cccc3)s2)CC1	ERa SRC1 inh 54[fluorescence artefact?]
Cc1ccc(C)c(-c2nc3ccc(N)cc3[nH]2)c1	none
CCOC(=O)C1=C(C)NC(=O)NC1c1ccc(OC(=O)c2ccco2)cc1 (stereo unspecified)	none
O=C(O)c1[nH]c(=O)[nH]c(=O)c1CN1CCCCC1	none (no result: ERa SRC1 pot, ERb coact inh, ERa SRC1 inh)
Nc1ccc2nc(-c3ccc(Cl)cc3)[nH]c2c1	ERa SRC1 inh 87[fluorescence artefact?]
CCOC(=O)C1CCN(C(=O)C2CCN(c3nc4ccc(OC)cc4s3)CC2)CC1	ERb coact inh 91[fluorescence artefact?]
O=C1N=C(c2ccccc2)S/C1=C\c1cccs1	ERa SRC1 inh 57[fluorescence artefact?]
CCOC(=O)c1sc(NC(=O)c2cncc(Br)c2)nc1C	none
CSc1nc(C)cc(Nc2ccc(O)c(CN3CCOCC3)c2)n1	none (no result: ERa SRC1 pot, ERb coact inh, ERa SRC1 inh)
CCN(CC)C(=S)Sc1c(-c2ccccc2)c2cc(Cl)ccc2[nH]c1=O	none
O=C(O)Cc1cc(Cl)ccc1O	none (no result: ERa SRC1 pot, ERb coact inh, ERa SRC1 inh)
Cc1nn(-c2ccccc2)c2sc(C(=O)C(C#N)c3ccccn3)cc12 (stereo unspecified)	ERb coact inh 93[fluorescence artefact?], ERa SRC1 inh 79[fluorescence artefact?]
COc1cc2c(cc1OC)-c1cc(NCc3ccccn3)nc(=O)n1CC2	ERa SRC1 pot 513[fluorescence artefact?]
Cc1cccc(-n2c(SCCC(=O)O)nnc2-c2cccs2)c1C	ERb coact inh 50.2
CC1(C)[C@H]2CC[C@]1(C)[C@H](OC(=O)/C=C/c1ccccc1)C2	none (no result: ERa SRC1 pot, ERb coact inh, ERa SRC1 inh)
O=C(CSc1nc2cc(Cl)ccc2s1)c1ccco1	none
CCOC(=O)Cc1c(C)nc2c(-c3ccc(OC)cc3)c(C)nn2c1C	none
COc1ccc(C2C=C(c3ccc(Cl)cc3)Nc3nc(NC(C)=O)nn32)cc1 (stereo unspecified)	ERa SRC1 inh 70
C[C@@H](CCC[C@@H]1SC[C@H]2NC(=O)N[C@@H]12)C(=O)O	none (no result: ERa SRC1 pot, ERb coact inh, ERa SRC1 inh)
C[C@@H](N=C(N)N)C(=O)O	none (no result: ERa SRC1 pot, ERb coact inh, ERa SRC1 inh)
c1ccc(-n2ncc3c2ncn2nc(-c4ccco4)nc32)cc1	ERa SRC1 pot 315[fluorescence artefact?]
COc1ccccc1-c1nnc2sc(-c3cnccn3)nn12	ERb coact inh 65, ERa SRC1 inh 52[fluorescence artefact?]
CC1=C(C(=O)OC(C)C)C(c2ccc(F)cc2)NC(=O)N1 (stereo unspecified)	none
COc1ccc(-c2cn3c(C)c(C(=O)Nc4ccncc4)sc3n2)cc1	ERa SRC1 pot 345
O=C(O)/C=C/C(=O)Nc1ccccn1	none (no result: ERa SRC1 pot, ERb coact inh, ERa SRC1 inh)
COC(=O)CSc1nnc(CNc2ccc(OC)cc2)n1C	none
COc1ccccc1NC(=O)c1ccccc1NC(=O)c1cc(Cl)ccc1NC(=O)c1ccco1	ERa SRC1 inh 74
COc1ccc(C(=O)N2CCCN(C)CC2)cc1S(=O)(=O)N1CCCc2ccccc21	ERa SRC1 pot 225
CCOc1ccc(NC(=O)NCCCn2c(C)nc3cc(C)c(C)cc32)cc1	none
N[C@@H](Cc1ccnnc1)C(=O)O	none (no result: ERa SRC1 pot, ERb coact inh, ERa SRC1 inh)
O=C(NCCCN1CCc2ccccc2C1)C1CCN(c2nnc(-n3cccc3)s2)CC1	ERa SRC1 inh 72[fluorescence artefact?]
C(/C=C/c1ccccc1)=Nc1ccc2c(c1)Cc1ccccc1-2	none (no result: ERa SRC1 pot, ERb coact inh, ERa SRC1 inh)
O=C(O)CCCC(=O)N1CCN(c2cccc(Cl)c2)CC1	ERa SRC1 pot 331[fluorescence artefact?]
CCN1CCN(Cc2ccc(NC(=O)Nc3cccs3)cc2)CC1	ERb coact inh 72[fluorescence artefact?]
Cc1ccc(C(=O)CSC2=C(C#N)C(c3ccco3)CC(=O)N2)c(C)c1 (stereo unspecified)	ERb coact inh 64, ERa SRC1 inh 60
O=C(NCCN1CCCCCC1)c1ccc(CS(=O)(=O)c2ccc(Br)cc2)o1	ERa SRC1 inh 81[fluorescence artefact?]
COc1cc(NCCC(=O)O)c2ncccc2c1	none (no result: ERa SRC1 pot, ERb coact inh, ERa SRC1 inh)
Nc1ccc2nc(-c3cc(Cl)c(N)c(Cl)c3)[nH]c2c1	ERa SRC1 inh 95[fluorescence artefact?]
Nc1c(C(=O)NCCN2CCOCC2)c2nc3ccccc3nc2n1-c1ccccc1	none
COc1ccc(-c2ccc(=O)n(CC(=O)NCc3ccco3)n2)cc1	none
O=C(Nc1ccc2c(c1)OCO2)C1CCN(C(=O)CSc2ncnc3ccccc23)CC1	ERa SRC1 inh 54.5[fluorescence artefact?]
CCOc1cccc(=O)c2c(C)n(C)c(C)c12	none
CCOC(=O)Cc1csc(NC(=O)c2ccc(OC)c(OC)c2)n1	none
COC(=O)c1ccccc1NC(=O)c1sc(=S)n(C)c1N	ERa SRC1 inh 70[fluorescence artefact?]
CCSc1nc(O)c(C2OC(=O)c3c2ccc(OC)c3OC)c(=O)n1CC (stereo unspecified)	Smad3 FoxH1 inh 84
Cc1cccn2c(=O)c3cc(C#N)c(=NC(=O)c4ccccc4)n(Cc4ccco4)c3nc12	ERa SRC1 inh 62.5[fluorescence artefact?]
Cc1nc(NCc2ccc3c(c2)OCO3)c2nnn(Cc3ccccc3)c2n1	ERa SRC1 inh 63[fluorescence artefact?]
COc1cc2[nH]c(=S)n(N(C(C)=O)C(C)=O)c(=O)c2cc1OC	ERa SRC1 pot 201[fluorescence artefact?]
Oc1ccc(C=Nc2ccc(N3CCOCC3)cc2)c(O)c1	ERb coact inh 69, ERa SRC1 inh 58
COC(=O)c1ccccc1NC(=O)c1sc(N)nc1C	none
N#CC(c1ccc(Cl)cc1)c1ccc(Cl)nn1 (stereo unspecified)	none
CCOc1ccc(C(Nc2ccc(C)cc2)P2(=O)OCCC(C)O2)cc1 (stereo unspecified)	none
CCNc1cc2n(c(=O)n1)CCc1cc(OC)c(OC)cc1-2	none
CC(Oc1ccc(Cl)cc1Cl)C(=O)NC1CCSC1=O (stereo unspecified)	none
O=C(OCC(=O)N1CCN(C(=O)c2ccco2)CC1)c1cc(-c2ccco2)nc2ccccc12	ERb coact inh 89, ERa SRC1 inh 92[fluorescence artefact?]
O=C(c1ccco1)N1CCN(c2c(-c3ccccc3)c3cc(Cl)ccc3[nH]c2=O)CC1	ERa SRC1 pot 223[fluorescence artefact?]
